In PubChem BioAssay:
Records with an inconclusive call do not appear. The source made the active and inactive calls.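 The calls were made as follows, unless noted: active = aptamer binding inhibition above 30%, about 3 SD of noise from non-fluorescent compounds; inactive = inhibition at or below 30%.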

Key:
[1] = yeast TOR pathway RPL19A-GFP modulators, primary screen, cell-based, S. cerevisiae, multiplex flow cytometry (AID 1862; in the data active = percent of DMSO control GFP below about 86%;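 also: lower values mimic rapamycin by blocking the RPL19A rise seen in DMSO cells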); conditions: S. cerevisiae RPL19A-GFP strain, flow cytometry fluorescence, 3 h; at 10 µM; stronger effect = lower value
[2] = modulators of MEP2-GFP levels in yeast, primary screen, S. cerevisiae, multiplex flow cytometry (AID 1867;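 active = GFP response, as percent of the DMSO control, above the screen-wide mean plus 3 SD, about 139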;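 also: median GFP channel fluorescence of barcode-gated MEP2-GFP cells measured by flow cytometry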); conditions: S. cerevisiae MEP2-GFP strain, 3 h, at 10 µM, stronger effect = higher value, 100% means same as DMSO wells
[3] = modulators of CIT2-GFP expression in yeast, primary screen, S. cerevisiae, GFP fusion, multiplex flow cytometry (AID 1870;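 active = percent response above a set limit, the screen-wide mean plus 3 SD, cut at about 130% in these data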;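 also: barcoded CIT2-GFP strain pooled with four other GFP strains with rapamycin as positive control; median GFP fluorescence per well over plate mean of DMSO wells so 100% = DMSO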); conditions: 3 h, at 10 µM, stronger effect = higher value
[4] = modulators of LAP4-GFP expression in yeast, primary screen, S. cerevisiae, multiplex flow cytometry (AID 1873;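 active = GFP signal, as percent of the solvent control, above the screen mean plus 3 SD, about 149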); conditions: 3 h, at 10 µM, stronger effect = higher value
[5] = modulators of AGP1-GFP expression in yeast TOR pathway, primary screen, cell-based, multiplex flow cytometry, S. cerevisiae (AID 1887;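 active = GFP signal above the screen-wide mean plus 3 SD, that is over about 124.5% of the solvent control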;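 also: AGP1-GFP fusion strain of S. cerevisiae within a five-strain barcoded multiplex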); conditions: 3 h, at 10 µM, stronger effect = higher value
[6] = inhibitors of CD8+ T cell-vesicle binding, pilot screen, LFA-1/ICAM-1 modulator project, MLPCN validation set, flow cytometry (AID 2523;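 active = response below a set limit, under 55% cells CD8-positive and vesicle-bound, and CD8 cells' 90th-percentile brightness under 279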;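 as to vesicle binding response: mean PE anti-B7-1 fluorescence of CD8+ cells relative to row control; 100% = QL9-loaded vesicles with DMSO vehicle in the same plate row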); conditions: 2C mouse CD8+ T cells, at 7 µM, stronger effect = lower value; double positive events: measured here: CD8+/vesicle+ event percentage
[7] = molecular target: Integrin beta-1 (Homo sapiens) + Integrin alpha-4 (Homo sapiens) (UniProt P13612+P05556); assay: inhibition of HUTS-21 binding to VLA-4, pilot screen, VLA-4 allosteric modulator project, U937 cells, HUTS-21 mAb, flow cytometry, validation set (AID 2674;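 active = inhibition above 50%, about 3 SD of the validation set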;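 also: antibody binding induced by the VLA-4 ligand LDV present at three times its Kd; 0% = LDV ligand with antibody and no compound and 100% = antibody without LDV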); conditions: HUTS-21 LIBS mAb binding, at 6.7 µM, stronger effect = higher value, binding induced by LDV ligand
Chain of Integrin beta-1 (Homo sapiens) + Integrin alpha-4 (Homo sapiens) (P05556 whole entry, looked up): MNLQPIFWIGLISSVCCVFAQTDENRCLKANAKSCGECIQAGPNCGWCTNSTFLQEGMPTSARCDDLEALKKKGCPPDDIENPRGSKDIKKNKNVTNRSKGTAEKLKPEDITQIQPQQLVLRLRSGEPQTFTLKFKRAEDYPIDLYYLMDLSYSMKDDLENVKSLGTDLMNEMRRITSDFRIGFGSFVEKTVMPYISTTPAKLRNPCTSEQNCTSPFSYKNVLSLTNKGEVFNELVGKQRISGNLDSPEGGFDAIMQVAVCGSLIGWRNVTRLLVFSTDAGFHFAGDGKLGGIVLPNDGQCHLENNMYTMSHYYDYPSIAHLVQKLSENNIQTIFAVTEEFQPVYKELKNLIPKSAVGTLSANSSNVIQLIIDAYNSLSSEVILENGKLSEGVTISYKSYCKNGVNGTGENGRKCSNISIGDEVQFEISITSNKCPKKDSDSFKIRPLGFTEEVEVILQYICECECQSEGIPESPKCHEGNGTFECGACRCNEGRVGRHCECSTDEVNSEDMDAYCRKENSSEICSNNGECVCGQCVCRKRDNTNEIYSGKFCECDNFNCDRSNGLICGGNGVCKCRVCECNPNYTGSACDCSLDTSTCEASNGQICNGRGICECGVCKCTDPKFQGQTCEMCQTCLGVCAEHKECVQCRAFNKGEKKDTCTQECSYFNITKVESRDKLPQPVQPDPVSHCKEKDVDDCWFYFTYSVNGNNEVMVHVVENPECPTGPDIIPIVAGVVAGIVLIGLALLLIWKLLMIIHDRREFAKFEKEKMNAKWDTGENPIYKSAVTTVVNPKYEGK
Chain of Integrin beta-1 (Homo sapiens) + Integrin alpha-4 (Homo sapiens) (P13612 whole entry, looked up): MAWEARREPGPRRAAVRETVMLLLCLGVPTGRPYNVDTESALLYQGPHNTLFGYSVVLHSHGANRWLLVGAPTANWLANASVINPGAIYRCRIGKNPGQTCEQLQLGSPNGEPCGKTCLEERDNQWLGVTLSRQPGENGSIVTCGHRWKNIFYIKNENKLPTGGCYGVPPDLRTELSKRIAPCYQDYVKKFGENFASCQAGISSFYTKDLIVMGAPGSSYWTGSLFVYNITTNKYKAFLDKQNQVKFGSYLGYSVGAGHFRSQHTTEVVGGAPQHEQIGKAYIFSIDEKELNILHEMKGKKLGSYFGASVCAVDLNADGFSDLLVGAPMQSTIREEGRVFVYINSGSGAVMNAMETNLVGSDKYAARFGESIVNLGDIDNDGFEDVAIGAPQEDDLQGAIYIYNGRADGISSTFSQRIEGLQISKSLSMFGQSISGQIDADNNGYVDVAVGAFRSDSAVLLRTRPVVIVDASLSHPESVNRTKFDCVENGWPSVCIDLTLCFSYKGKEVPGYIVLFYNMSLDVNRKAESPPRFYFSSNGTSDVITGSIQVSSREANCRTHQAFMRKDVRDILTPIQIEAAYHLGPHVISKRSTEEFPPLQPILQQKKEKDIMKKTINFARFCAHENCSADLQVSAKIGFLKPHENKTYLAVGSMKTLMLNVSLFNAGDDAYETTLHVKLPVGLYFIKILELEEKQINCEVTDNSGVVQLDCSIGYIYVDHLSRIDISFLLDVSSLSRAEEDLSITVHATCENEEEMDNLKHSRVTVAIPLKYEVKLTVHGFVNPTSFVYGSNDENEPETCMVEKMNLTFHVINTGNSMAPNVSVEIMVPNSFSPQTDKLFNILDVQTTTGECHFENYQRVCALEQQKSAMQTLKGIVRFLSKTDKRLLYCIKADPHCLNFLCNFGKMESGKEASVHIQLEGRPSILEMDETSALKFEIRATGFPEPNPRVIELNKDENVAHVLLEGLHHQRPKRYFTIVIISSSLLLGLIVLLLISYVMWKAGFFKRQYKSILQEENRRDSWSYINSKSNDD

[8] = superoxide lowering in aged yeast cells, pilot screen, validation compound set (AID 2706;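 active = superoxide response below 65% of plate, a cut near 3 SD across the whole screen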;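 also: yeast exposed to compound for one week at 30 degrees C before staining; 100% = mean of all compound wells on the same plate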); conditions: S. cerevisiae aging, superoxide DHE fluorescence; at 10 µM; stronger effect = lower value
[9] = molecular target: Beta-adrenergic receptor kinase 1 (Homo sapiens) (UniProt P25098); assay: GRK2 binders displacing RNA aptamer, biochemical, validation, human GRK2, bead flow cytometry (AID 488806); conditions: bead-bound GRK2, FAM-aptamer displacement, at 10 µM, stronger effect = higher value
Chain of Beta-adrenergic receptor kinase 1 (Homo sapiens) (P25098 whole entry, looked up): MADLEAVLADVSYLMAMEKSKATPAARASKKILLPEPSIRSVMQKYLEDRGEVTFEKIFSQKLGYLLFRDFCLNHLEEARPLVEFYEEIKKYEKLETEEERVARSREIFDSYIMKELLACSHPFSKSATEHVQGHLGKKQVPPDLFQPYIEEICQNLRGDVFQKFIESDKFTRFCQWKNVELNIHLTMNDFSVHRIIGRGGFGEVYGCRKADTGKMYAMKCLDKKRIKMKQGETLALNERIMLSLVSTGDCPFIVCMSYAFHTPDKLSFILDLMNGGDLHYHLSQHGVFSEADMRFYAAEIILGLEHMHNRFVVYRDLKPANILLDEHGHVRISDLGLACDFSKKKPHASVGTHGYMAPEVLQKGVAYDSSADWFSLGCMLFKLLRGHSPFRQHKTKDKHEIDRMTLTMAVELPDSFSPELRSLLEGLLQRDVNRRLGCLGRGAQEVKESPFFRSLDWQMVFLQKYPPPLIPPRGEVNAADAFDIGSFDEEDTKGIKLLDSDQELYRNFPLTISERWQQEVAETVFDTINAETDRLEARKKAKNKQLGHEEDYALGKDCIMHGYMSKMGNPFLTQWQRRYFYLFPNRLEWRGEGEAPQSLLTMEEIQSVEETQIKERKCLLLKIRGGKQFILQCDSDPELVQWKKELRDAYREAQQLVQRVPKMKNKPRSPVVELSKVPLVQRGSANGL

[10] = molecular target: Beta-2 adrenergic receptor (Homo sapiens) (UniProt P07550); assay: beta2AR agonists driving receptor internalization, pilot screen, cell-based, FAP fluorogen, flow cytometry, validation set (AID 504459;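 active = percent response above 42, roughly 3 SD of non-fluorescent test compounds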;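 also: agonist-driven loss of surface beta2AR via internalization measured by FAP dye flow cytometry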); conditions: Am2.2-beta2AR cells, FAP surface receptor flow cytometry; at 10 µM; stronger effect = higher value
Chain of Beta-2 adrenergic receptor (Homo sapiens) (P07550 whole entry, looked up): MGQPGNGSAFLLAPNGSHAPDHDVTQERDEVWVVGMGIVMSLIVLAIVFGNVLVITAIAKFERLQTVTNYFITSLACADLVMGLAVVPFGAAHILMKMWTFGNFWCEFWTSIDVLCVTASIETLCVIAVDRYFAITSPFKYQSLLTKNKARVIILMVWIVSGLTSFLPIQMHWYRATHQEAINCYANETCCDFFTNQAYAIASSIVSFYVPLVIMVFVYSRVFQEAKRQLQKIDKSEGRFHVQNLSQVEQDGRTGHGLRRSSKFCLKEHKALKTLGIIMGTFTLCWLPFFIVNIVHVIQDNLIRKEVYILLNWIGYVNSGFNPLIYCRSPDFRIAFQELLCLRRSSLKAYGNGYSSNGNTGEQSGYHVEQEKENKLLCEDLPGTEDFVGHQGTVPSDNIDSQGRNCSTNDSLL

[11] = molecular target: AP-2 complex subunit beta (Homo sapiens) (UniProt P63010); assay: inhibitors of arrestin peptide binding to AP2, pilot screen, biochemical, validation set, GST-AP2 beads, flow cytometry (AID 504541;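 active = inhibition above 54%, about 3 SD of non-fluorescent compounds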;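 also: AP2 carries R879A mutation and is captured from E. coli lysate; bead-bound FITC arrestin peptide fluorescence measuring arrestin peptide binding to AP2; 0% = DMSO wells and 100% = excess unlabeled arrestin peptide control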); conditions: FITC arrestin peptide, at 10 µM, stronger effect = higher value, AP2 beta2 appendage fragment, R879A mutant
Chain of AP-2 complex subunit beta (Homo sapiens) (P63010 whole entry, looked up, the tested form may be a part, one chain of several): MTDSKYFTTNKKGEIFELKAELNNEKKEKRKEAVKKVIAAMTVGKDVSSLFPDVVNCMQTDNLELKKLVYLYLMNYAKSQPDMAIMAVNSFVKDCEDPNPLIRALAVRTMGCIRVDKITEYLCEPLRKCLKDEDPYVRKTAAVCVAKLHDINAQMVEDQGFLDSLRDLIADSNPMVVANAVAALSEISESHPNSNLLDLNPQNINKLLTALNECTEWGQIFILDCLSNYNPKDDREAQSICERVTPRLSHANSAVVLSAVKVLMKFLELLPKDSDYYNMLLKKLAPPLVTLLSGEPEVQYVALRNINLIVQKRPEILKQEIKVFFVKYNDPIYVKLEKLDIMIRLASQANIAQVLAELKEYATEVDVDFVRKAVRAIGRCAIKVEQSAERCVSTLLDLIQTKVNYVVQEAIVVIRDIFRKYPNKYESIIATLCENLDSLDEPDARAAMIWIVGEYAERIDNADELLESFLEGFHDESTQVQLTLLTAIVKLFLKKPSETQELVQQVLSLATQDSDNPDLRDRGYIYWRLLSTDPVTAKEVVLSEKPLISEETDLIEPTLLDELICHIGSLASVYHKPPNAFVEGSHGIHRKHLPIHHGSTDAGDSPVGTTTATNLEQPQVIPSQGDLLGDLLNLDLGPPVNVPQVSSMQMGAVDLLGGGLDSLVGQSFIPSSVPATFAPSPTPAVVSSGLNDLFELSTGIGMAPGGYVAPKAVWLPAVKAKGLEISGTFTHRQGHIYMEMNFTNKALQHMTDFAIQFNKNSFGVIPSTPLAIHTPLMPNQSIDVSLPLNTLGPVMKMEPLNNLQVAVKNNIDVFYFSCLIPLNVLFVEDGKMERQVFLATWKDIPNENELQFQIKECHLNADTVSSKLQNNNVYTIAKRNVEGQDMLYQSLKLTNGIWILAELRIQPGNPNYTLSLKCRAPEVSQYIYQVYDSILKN

[12] = yeast V-ATPase proton transport modulators, S. cerevisiae, pHLuorin, HTS validation (AID 504600; in the data active = response above about 15%;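 also: plate controls were DMSO for no effect and reference compound for full effect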); conditions: S. cerevisiae pHLuorin cytosolic pH, at 10 µM, stronger effect = higher value
[13] = test system: anti-desmoglein-3 scFv antibody binding to human DSG3; assay: inhibitors of anti-DSG3 scFv binding to DSG3, pilot screen, biochemical, validation compound set, bead-based, flow cytometry (AID 588368;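 active = binding below the plate cutoff, the plate median minus 3 SD, with a reading above zero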;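 also: signal is the median channel fluorescence of bead-bound GFP antibody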); conditions: Protein G beads, DSG3-Fc, scFv-GFP binding, at 10 µM, stronger effect = lower value
[14] = inhibitors of fungal efflux pumps CDR1, CDR2, MDR1, pilot screen, validation compound set, multiplex, phenotypic (AID 588506;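 active = efflux inhibition above 0.42, the validation set average plus 4 SD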;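 also: Nile Red retained in cells so higher fluorescence means more efflux inhibition; 0 = negative control wells and 1 = enniatin B 25 µM full block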); conditions: S. cerevisiae pump-expressing triplex, Nile Red efflux flow cytometry; at 10 µM; stronger effect = higher value; the pumps come from Candida albicans
[15] = molecular target: ATP-binding cassette sub-family B member 6 (Homo sapiens) (UniProt Q9NP58); assay: ABCB6 transporter inhibitors, pilot screen, K562-ABCB6 cells, flow cytometry, validation set (AID 588550;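 active = inhibition above the screen-wide mean plus 3 SD, about 51%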;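 also: 0% = DMSO wells and 100% = benzethonium chloride 70 µM positive control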); conditions: K562-ABCB6 porphyrin accumulation, 1 h, at 10 µM, stronger effect = higher value
Chain of ATP-binding cassette sub-family B member 6 (Homo sapiens) (Q9NP58 whole entry, looked up): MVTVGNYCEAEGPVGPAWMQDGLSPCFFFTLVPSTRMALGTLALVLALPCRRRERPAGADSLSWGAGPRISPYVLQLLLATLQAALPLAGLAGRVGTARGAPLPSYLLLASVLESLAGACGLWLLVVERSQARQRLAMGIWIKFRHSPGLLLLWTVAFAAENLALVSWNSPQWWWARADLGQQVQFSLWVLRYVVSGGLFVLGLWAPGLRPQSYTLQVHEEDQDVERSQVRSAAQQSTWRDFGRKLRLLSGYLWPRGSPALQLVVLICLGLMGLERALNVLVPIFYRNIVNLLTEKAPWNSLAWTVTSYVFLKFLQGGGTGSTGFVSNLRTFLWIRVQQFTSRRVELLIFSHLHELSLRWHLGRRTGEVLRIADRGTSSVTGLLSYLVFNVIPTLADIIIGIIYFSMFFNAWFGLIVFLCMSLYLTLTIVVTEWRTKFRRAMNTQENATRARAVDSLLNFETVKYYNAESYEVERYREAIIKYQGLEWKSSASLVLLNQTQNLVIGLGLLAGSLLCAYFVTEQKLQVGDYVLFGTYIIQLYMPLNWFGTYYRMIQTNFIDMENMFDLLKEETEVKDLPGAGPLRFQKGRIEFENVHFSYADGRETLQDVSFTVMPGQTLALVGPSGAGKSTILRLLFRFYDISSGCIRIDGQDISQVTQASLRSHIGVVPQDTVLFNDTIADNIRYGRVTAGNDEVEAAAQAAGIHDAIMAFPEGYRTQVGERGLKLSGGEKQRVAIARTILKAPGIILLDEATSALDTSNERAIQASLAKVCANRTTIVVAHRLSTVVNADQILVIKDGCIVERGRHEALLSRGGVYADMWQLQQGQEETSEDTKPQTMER

[16] = promoters of myeloid differentiation in arrested cells, primary screen, cell-based, GFP/MAC1 double positive, flow cytometry, validation set (AID 588685;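 active = differentiation response of at least 50%, scaled between solvent and reference control, from cells with both markers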;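 also: compound exposure lasts four days before antibody staining and flow analysis; 0% = DMSO wells and 100% = 5 µM fulvestrant positive control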); conditions: ER-HoxA9 marrow cells, stronger effect = higher value, normalized: vehicle 0, fulvestrant 100

Row | Compound | percent of DMSO control GFP [1] | GFP response vs DMSO [2] | percent response of DMSO control [3] | GFP response vs DMSO [4] | GFP response, % of DMSO [5] | double positive events [6] [%] | vesicle binding response [6] | inhibition [7] | superoxide response (% of plate) [8] | aptamer binding inhibition [9] | response [10] | inhibition [11] | response [12] | binding (% of control) [13] | efflux inhibition (fraction of control) [14] | inhibition [15] | differentiation response [16]
1 | CCOC(=O)C1(Cc2cccc(Cl)c2)CCCN(C2CCN(C(C)=O)CC2)C1 (stereo not drawn) | 101% (inactive) | 101% (inactive) | 102% (inactive) | 101% (inactive) | 100% (inactive) | 60.5 | 42.6% (inactive) | -7.72% (inactive) | 106% (inactive) | -3% (inactive) | -8.31% (inactive) | 34.6% (inactive) | -5.5% (inactive) | 177% (inactive) | -0.1 (inactive) | 13% (inactive) | -0.73% (inactive)
2 | CC12CN3CC(C)(CN(C1)C3c1ccc(Br)cc1O)C2 (stereo not drawn) | 101% (inactive) | 108% (inactive) | 108% (inactive) | 123% (inactive) | 106% (inactive) | 57.2 | 197% (inactive) | 6.55% (inactive) | 127% (inactive) | -3% (inactive) | -11.7% (inactive) | -45.4% (inactive) | 19% (active) | 103% (inactive) | 0.21 (inactive) | -1% (inactive) | 2.89% (inactive)
3 | Cc1cnc(N)c2c(=O)oc3ccccc3c12 | 99.8% (inactive) | 100% (inactive) | 105% (inactive) | 96.6% (inactive) | 95.3% (inactive) | 61.2 | 275% (inactive) | -8.75% (inactive) | 98.8% (inactive) | 4% (inactive) | -6.01% (inactive) | -2.59% (inactive) | -3.82% (inactive) | 97.1% (inactive) | -0.01 (inactive) | -2% (inactive) | -6.6% (inactive)
4 | Cc1ccc(S(=O)(=O)n2ccnc2)cc1C | 98.4% (inactive) | 112% (inactive) | 99.6% (inactive) | 108% (inactive) | 121% (inactive) | 60.3 | 160% (inactive) | 6.55% (inactive) | 95.2% (inactive) | 1% (inactive) | -20.5% (inactive) | -13.3% (inactive) | 1.99% (inactive) | 102% (inactive) | -0.09 (inactive) | 3% (inactive) | -2.03% (inactive)
5 | CCn1c(C)cc2c(c1=O)C(c1ccccc1)C(C(=O)OC)=C(N)O2 (stereo not drawn) | 102% (inactive) | 105% (inactive) | 98.3% (inactive) | 108% (inactive) | 111% (inactive) | 58.8 | 167% (inactive) | 18.5% (inactive) | 108% (inactive) | 4% (inactive) | -32.4% (inactive) | 1.11% (inactive) | -16.3% (inactive) | 102% (inactive) | 0.04 (inactive) | 7% (inactive) | 4.86% (inactive)
6 | COC(=O)[C@@H](N)CS | 102% (inactive) | 102% (inactive) | 98.2% (inactive) | 95.1% (inactive) | 103% (inactive) | 60.5 | 61.8% (inactive) | -3.18% (inactive) | 101% (inactive) | 8% (inactive) | 15.2% (inactive) | -20.1% (inactive) | 0.91% (inactive) | 95.6% (inactive) | 0.2 (inactive) | 4% (inactive) | -3.4% (inactive)
7 | CC(=O)N/C(=C/c1ccc2c(c1)OCO2)C(=O)NCCO | 98.2% (inactive) | 106% (inactive) | 93.9% (inactive) | 111% (inactive) | 106% (inactive) | 61.5 | 3870% (inactive) | -5.89% (inactive) | 106% (inactive) | 0% (inactive) | 2.49% (inactive) | -4.62% (inactive) | 1.75% (inactive) | 97.4% (inactive) | -0.42 (inactive) | 2% (inactive) | -5.6% (inactive)
8 | O=C(NCCO)c1ccc(Cl)c(Cl)c1 | 103% (inactive) | 104% (inactive) | 102% (inactive) | 99.1% (inactive) | 107% (inactive) | 59.4 | 97% (inactive) | -11.8% (inactive) | 105% (inactive) | -1% (inactive) | -1.25% (inactive) | -1.25% (inactive) | 0.22% (inactive) | 104% (inactive) | 0.78 (active) | 9% (inactive) | -10.4% (inactive)
9 | Cc1ncc(CN2CCC(CO)(CCc3ccccc3)CC2)s1 | 101% (inactive) | 111% (inactive) | 104% (inactive) | 102% (inactive) | 110% (inactive) | 62.3 | 98.1% (inactive) | 6.95% (inactive) | 97.2% (inactive) | 2% (inactive) | -0.43% (inactive) | -1.19% (inactive) | 0.58% (inactive) | 107% (inactive) | -0.07 (inactive) | 6% (inactive) | -1.65% (inactive)
10 | COc1ccc(NS(=O)(=O)c2ccc(N)cc2)nn1 | 97.3% (inactive) | 104% (inactive) | 92.9% (inactive) | 120% (inactive) | 102% (inactive) | 56.9 | 162% (inactive) | 5.03% (inactive) | 91.9% (inactive) | 6% (inactive) | -5.23% (inactive) | 4.72% (inactive) | 3.89% (inactive) | 102% (inactive) | -0.17 (inactive) | 2% (inactive) | -12% (inactive)
11 | Nc1nc(Cl)nc2c1ncn2[C@H]1C[C@H](O)[C@@H](CO)O1 | 99.2% (inactive) | 102% (inactive) | 106% (inactive) | 104% (inactive) | 114% (inactive) | 63.3 | 225% (inactive) | 0.59% (inactive) | 86.7% (inactive) | 7% (inactive) | -24.5% (inactive) | 27.9% (inactive) | 2.75% (inactive) | 103% (inactive) | 0 (inactive) | -1% (inactive) | -9.91% (inactive)
12 | COc1ccccc1Oc1c(C)oc2c(CN3CCN(CCO)CC3)c(O)ccc2c1=O | 104% (inactive) | 101% (inactive) | 109% (inactive) | 98% (inactive) | 104% (inactive) | 58.7 | 111% (inactive) | -11.8% (inactive) | 96.1% (inactive) | -1% (inactive) | 6.51% (inactive) | -2.65% (inactive) | 0.24% (inactive) | 103% (inactive) | -0.14 (inactive) | -1% (inactive) | 11.5% (inactive)
13 | COc1cccc(OCc2nnc(-c3cccs3)o2)c1 | 103% (inactive) | 105% (inactive) | 102% (inactive) | 120% (inactive) | 99.6% (inactive) | 60.1 | 248% (inactive) | 5.69% (inactive) | 104% (inactive) | 3% (inactive) | 55.8% (active) | 61% (active) | -2.54% (inactive) | 102% (inactive) | 0.08 (inactive) | -5% (inactive) | -0.06% (inactive)
14 | CC1(C)CC(NCc2ccccc2)CCO1 (stereo not drawn) | 103% (inactive) | 97.6% (inactive) | 96.4% (inactive) | 101% (inactive) | 114% (inactive) | 60.6 | 226% (inactive) | 13.4% (inactive) | 94.9% (inactive) | 0% (inactive) | -7.51% (inactive) | 60.9% (active) | 5.23% (inactive) | 101% (inactive) | 0.04 (inactive) | 4% (inactive) | -7.94% (inactive)
15 | c1ccc(Cn2ncc3c(Nc4ccccc4)ncnc32)cc1 | 96.7% (inactive) | 106% (inactive) | 103% (inactive) | 117% (inactive) | 107% (inactive) | 63.6 | 244% (inactive) | 9.95% (inactive) | 121% (inactive) | -1% (inactive) | -42.2% (inactive) | 9.49% (inactive) | 3.17% (inactive) | 101% (inactive) | 0.08 (inactive) | 2% (inactive) | -8.93% (inactive)
16 | c1ccc(CC2=NCCN2)cc1 | 104% (inactive) | 107% (inactive) | 100% (inactive) | 103% (inactive) | 102% (inactive) | 61.8 | 181% (inactive) | 0% (inactive) | 101% (inactive) | -2% (inactive) | -7.37% (inactive) | -16.6% (inactive) | 1.43% (inactive) | 98% (inactive) | -0.07 (inactive) | -5% (inactive) | 14.9% (inactive)
17 | COc1cc(CNCCc2c[nH]c3ccccc23)cc(Cl)c1OCC(N)=O | 107% (inactive) | 97.4% (inactive) | 102% (inactive) | 94% (inactive) | 97.2% (inactive) | 66.2 | 340% (inactive) | -7.25% (inactive) | 102% (inactive) | -6% (inactive) | 14.8% (inactive) | -2.94% (inactive) | 1.24% (inactive) | 99.9% (inactive) | 0.3 (inactive) | 0% (inactive) | -10.4% (inactive)
18 | NCCCC(N)(C(=O)O)C(F)F (stereo not drawn) | 93.5% (inactive) | 99.7% (inactive) | 98.6% (inactive) | 107% (inactive) | 112% (inactive) | 62.2 | 174% (inactive) | 5.61% (inactive) | 105% (inactive) | 3% (inactive) | 5.08% (inactive) | 13.1% (inactive) | -10.9% (inactive) | 97.7% (inactive) | -0.135 (inactive) | -5% (inactive) | -4.57% (inactive)
19 | O=C(O)c1cc2cc(Cl)cc(Cl)c2oc1=O | 97.9% (inactive) | 129% (inactive) | 104% (inactive) | 80.9% (inactive) | 93.1% (inactive) | 41.9 | 63.6% (active) | -12.9% (inactive) | 113% (inactive) | 7% (inactive) | -14.8% (inactive) | 8.6% (inactive) | 10.3% (inactive) | 98.7% (inactive) | 0.05 (inactive) | 8% (inactive) | 27.8% (inactive)
